Bioassay records deposited in PubChem by National Center for Advancing Translational Sciences (NCATS).
This is a sample that favours compounds with a hit; in the whole collection about 19% have one here.
IL-1B inflam inh: qHTS for Inhibitors of Inflammasome Signaling: IL-1-beta AlphaLISA Primary Screen; THP-1 LPS/ATP IL-1B secretion, AlphaLISA, 16 h; stronger effect = lower value; activity change, % at 57.5 µM; 360,000 tested, 4.7% active; AID 743279, 2014; in the data active = activity change below about -50%; inconclusive = mostly about -30% to -49%; also: % is scaled to controls: 0 for no effect and ±100 for the full control effect
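Secreted IL-1B measured by AlphaLISA bead assay after 16 h compound exposure of THP-1 cells; compounds (final up to 57.5 uM) added 1 h before LPS (250 ng/mL) and ATP (1.25 mM) stimulation; lower signal means less secretion.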
DT40 TDP1 no CPT: qHTS for Inhibitors of human tyrosyl-DNA phosphodiesterase 1 (TDP1): qHTS in cells in absence of CPT; DT40 Tdp1-/- hTDP1 cells, no CPT, ATP luminescence, 48 h; Potency, µM (titrated, usually from 46.2 µM), without a hit: at the highest dose activity change, negative = growth inhibition, hits mostly inhibitors; 420,000 tested, 15% active; also: potency is read from the fitted curve at half-maximal effect; % is scaled to controls: 0 for no effect and ±100 for the full control effect; nearly all actives have a fitted effect of over 55% in size
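A cellular qHTS used chicken DT40 cells lacking endogenous Tdp1 but carrying stably transfected human TDP1. Compounds were applied without camptothecin, and cell growth kinetics were judged by ATP-dependent luminescence after ≥48 hr.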
TDP1 cell CPT: qHTS for Inhibitors of human tyrosyl-DNA phosphodiesterase 1 (TDP1): qHTS in cells in presence of CPT | chicken DT40 Tdp1-/-;hTDP1 cells + 20 nM CPT, ATP luminescence, 48 h | Potency, µM (titrated, usually from 46.2 µM), without a hit: top-dose activity change, negative = growth inhibition, usual class: inhibitors | 420,000 tested, 12% active; also: potency is read from the fitted curve at half-maximal effect; % is scaled to controls: 0 for no effect and ±100 for the full control effect; nearly all actives have a fitted effect of over 55% in size
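Cell growth measured by CellTiter-Glo luminescence after a minimum 48 h, 37 C compound exposure with 20 nM CPT in Tdp1-knockout DT40 cells stably expressing hTDP1, seeded 400/well; qHTS titration format.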
HepG2 viability: qHTS for Inhibitors of TGF-b: Cytotox Counterscreen. HepG2 CAGA-GFP viability, ATP luminescence, 18 h. Potency, µM (titrated, usually from 46.1 µM), for inactives: at the top dose activity change, negative = cytotoxicity, actives largely listed as cytotoxic. 410,000 tested, 0.76% active. AID 588856, 2011; also: potency is read from the fitted curve at half-maximal effect
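CellTiter-Glo luminescence gave cytotoxicity after 18 hours at 37 degrees C. The cells were HepG2 CAGA-GFP in 1% FBS DMEM, stimulated with 500 pg/mL TGF-beta after compound addition. %Activity was normalised to no-cell wells (complete cell-killing) and DMSO (no toxicity), and curves were fitted and classified.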
S-ASM inh: Inhibitors of Secretory Acid Sphingomyelinase (S-ASM): qHTS; Sphingomyelin phosphodiesterase (Homo sapiens), P17405; placental ASM, HMU-PC fluorogenic substrate, 60 min; Potency, µM (doses to about 57.5 µM), for the others: at the highest dose activity change, negative = inhibition, most hits filed as inhibitors; 340,000 tested, 0.006% active; AID 504937, 2011; also: potency is read from the fitted curve at half-maximal effect
Target sequence (P17405 47-631 limits assumed): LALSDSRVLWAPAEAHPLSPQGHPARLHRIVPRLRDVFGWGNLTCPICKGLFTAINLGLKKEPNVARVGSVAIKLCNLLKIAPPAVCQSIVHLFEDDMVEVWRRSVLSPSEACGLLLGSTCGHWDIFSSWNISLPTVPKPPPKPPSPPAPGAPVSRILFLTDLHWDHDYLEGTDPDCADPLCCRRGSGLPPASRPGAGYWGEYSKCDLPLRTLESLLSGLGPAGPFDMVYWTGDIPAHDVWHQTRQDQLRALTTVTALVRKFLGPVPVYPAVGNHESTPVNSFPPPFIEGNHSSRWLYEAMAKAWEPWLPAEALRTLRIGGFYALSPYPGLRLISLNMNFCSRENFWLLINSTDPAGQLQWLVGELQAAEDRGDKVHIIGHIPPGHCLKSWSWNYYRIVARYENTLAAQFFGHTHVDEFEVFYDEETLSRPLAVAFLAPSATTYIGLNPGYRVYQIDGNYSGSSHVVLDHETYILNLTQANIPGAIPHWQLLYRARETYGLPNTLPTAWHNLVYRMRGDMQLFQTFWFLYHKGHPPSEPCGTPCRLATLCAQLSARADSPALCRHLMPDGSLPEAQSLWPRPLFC
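Human placenta-derived ASM enzyme was preincubated with compound for 10 minutes at room temperature, then given fluorogenic substrate HMU-PC0 (9 uM final) for 60 minutes at 37 °C; a pH 10 stop preceded fluorescence reading at Ex 386/Em 447 nm.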
TGFb SMAD3 inh: qHTS for Inhibitors of TGF-b; 410,000 tested, 1.2% active; HepG2 CAGA-GFP TGF-b/SMAD3 reporter, GFP fluorescence, 18 h; TGF-beta stimulated, 500 pg/mL final; Potency, µM (titrated, usually from 46.1 µM), inactives show at the highest dose activity, negative = inhibition, hits mostly inhibitors; AID 588855, 2011; also: potency is read from the fitted curve at half-maximal effect; % is scaled to controls: 0 for no effect and ±100 for the full control effect; nearly all actives have a fitted effect of over 65% in size
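TGF-beta reporter screen: HEPG2 CAGA-GFP, 1% FBS, 500 pg/mL TGF-beta final, 18 h; per-cell GFP summed per well; curves fitted and categorized by class.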
Starred values were filed as active, the others as inactive; i = inactive; ? = inconclusive; · = not tested or not shown; [ ] = remark or other dose. Unless noted, calls follow the shape of the dose curve; as a rule, active = well fitted curve in the direction sought with a large enough effect; inconclusive = small, poorly fitted or top-dose-only effect, or another doubt; inactive = no such curve, though single readings can be large; an effect the other way counts as inactive or inconclusive.

SMILES	IL-1B inflam inh	DT40 TDP1 no CPT	TDP1 cell CPT	HepG2 viability	S-ASM inh	TGFb SMAD3 inh
O=C(O)CC1(CC(=O)N2CCC(C(=O)O)CC2)CCCC1	9	10%	45%	1%	1%	1%
COc1cc(NC(=O)C(C)N2CCN(C(=O)C3CC3)CC2)cc(OC)c1 (stereo unspecified)	-3	1%	1%	-3%	2%	-3%
Cc1ccc(C)c(NC(=O)CCn2nc(C)c3c(C)n(-c4ccccc4)nc3c2=O)c1	·	-30%	4%	-13%	·	3%
COc1cc(NC(=O)c2cc(-c3ccccc3)nc3c2cnn3C(C)C)cc(OC)c1OC	-22	5.8µM*	13µM*	3%	-26%	4%
O=C(CCc1ccccc1)NC1(Cc2ccccc2)CCN(CCc2cccs2)C1=O (stereo unspecified)	?	?	?	-15%	-3%	?
c1ccc(CCNCCCOc2cccc3ccccc23)cc1	-101*	?	-25%	-84%	0%	?
COC(=O)[C@@]12CCCN1[C@H](c1ccc(-c3cccc(Cl)c3)c(OC)c1)[C@H]1C(=O)N(C)C(=O)[C@H]12	-8	16µM*	15µM*	-8%	-1%	1%
O=C(Cc1ccc(OCc2ccccc2)cc1)NCc1ccc2c(c1)OCO2	43	7.3µM*	?	9%	·	26%
COc1ccc(-c2cc(OC(=O)c3ccccc3C)c3c(C)oc(C)c3c(=O)c2)cc1	·	16µM*	?	-38%	·	170%
CCN(CC)CCNC(=O)c1ccc(NS(C)(=O)=O)cc1	·	-5%	-9%	·	·	·
CCCOc1ccc(-c2c(C(=O)N/N=C/C3CC=CCC3)nnn2-c2nonc2N)cc1 (stereo unspecified)	17	-5%	?	-25%	0%	-7%
O=C(Nc1cccnc1)C1Cc2c(-c3ccc4c(c3)OCO4)ccnc2O1 (stereo unspecified)	-57*	1µM*	21µM*	-16%	·	8%
CC(=O)Nc1ccc(OCCC[n+]2ccccc2)cc1	0	22%	-3%	-10%	-2%	6%
COc1cccc(NC(=O)CN(C)C(C)C(=O)NC(C)c2ccc(Cl)cc2Cl)c1 (stereo unspecified)	-8	18µM*	?	-19%	-2%	5%
CCN(Cc1ccccc1)C(=O)Cn1cc(S(=O)(=O)Cc2cccc(Cl)c2)c2ccccc21	·	?	?	-32%	·	-24%
FC(F)Sc1ccc(NC(=S)NC2CCCC2)cc1	-3	16µM*	?	-21%	0%	-56%
COc1ccc(S(=O)(=O)NCc2ccccn2)cc1NC(=O)c1ccccc1C	24	4.6µM*	4.1µM*	-12%	4%	0%
CCOC(=O)c1c(-c2ccccc2)c[nH]c1C	-11	?	-3%	-6%	8%	-4%
Cc1c(CN(C)C(=O)c2cc(-c3ccccc3)nc3ccc(Br)cc23)cnn1C	·	10µM*	21µM*	-29%	·	-26%
Nc1nc(-c2ccc(C(=O)O)cc2)cs1	11	-7%	14%	2%	-1%	0%
CC(C)COc1ccc(C(=O)N(Cc2cccc(F)c2)C2CCS(=O)(=O)C2)cc1 (stereo unspecified)	·	?	21µM*	-23%	·	-3%
O=C(NC1CCSc2ccccc21)c1c(F)cccc1Cl (stereo unspecified)	14	-3%	-14%	-10%	3%	-4%
COc1ccc(-c2cc(C(F)(F)F)n3nc(C(=O)Nc4cccc(C(F)(F)F)c4)c(Br)c3n2)cc1	·	?	13µM*	-21%	·	?
Cc1ccc(N2CC(NC(=O)c3cccs3)CC2=O)cc1C (stereo unspecified)	·	?	?	-5%	·	0%
CCN(CC)CCNc1cccc2sc3ccccc3c(=O)c12	0	18µM*	23µM*	-26%	·	2%
SMILES	IL-1B inflam inh	DT40 TDP1 no CPT	TDP1 cell CPT	HepG2 viability	S-ASM inh	TGFb SMAD3 inh
CCOC(=O)N1CCc2c(sc3c2c(=O)n(Cc2ccccc2)c(=O)n3Cc2ccccc2Cl)C1	·	?	?	6%	·	0%
Cc1cc(O)c(C(C[N+](=O)[O-])c2ccc(Cl)cc2Cl)c(=O)o1 (stereo unspecified)	1	16µM*	18µM*	-54%	-1%	?
C=Cn1c(C(=O)O)ccc1-c1ccc(CC)cc1	0	2%	-4%	3%	-5%	-2%
COc1ccccc1NC(=S)NCc1ccc2c(c1)cc(C)n2C	-8	23µM*	16µM*	-30%	-4%	?
Oc1c(N=NC(=S)Nc2ccccc2F)c2ccccc2n1Cc1ccccc1	-8	5.8µM*	7.3µM*	-23%	-19%	-22%
CCOC(=O)c1ccc(NS(=O)(=O)c2ccc3c(c2)n(C)c(=O)n3C)cc1	-4	18µM*	21µM*	5%	-7%	-1%
CCCOc1ccc(Oc2nc(NCC(C)C)nc(N(C)C)n2)nn1	·	13µM*	?	3%	·	1%
O=C(O)c1cc(-c2c[nH]c3ccccc23)nc2ccc3ccccc3c12	18	-2%	11%	-8%	i	-15%
Cc1c(/C=N/NC(=O)C2(O)c3ccccc3-c3ccccc32)cnn1C	0	-15%	-20%	7%	2%	-3%
COc1ccc(Cn2c(SCc3ccc(C(=O)NC4CCCCC4)cc3)nc3cccnc32)cc1	·	15µM*	?	-14%	·	5%
CCCCN(C(=O)C1CCCO1)c1c(N)n(CC(C)C)c(=O)[nH]c1=O (stereo unspecified)	22	13%	18%	-7%	4%	-3%
NC(=S)N/N=C/c1ccccc1O	5	?	?	-26%	i	-4%
CCn1c(=N)n(CC(O)c2ccccc2)c2ccccc21 (stereo unspecified)	-5	-28%	-9%	-19%	5%	-1%
COc1ccc2ccccc2c1CN1CCOc2ccc(CN3CCN(CCO)CC3)cc2C1	·	?	10%[9.04 µM]	·	·	·
CCOc1ccccc1CNC(=O)C1CCN(c2nn3cc(-c4ccc(F)cc4)nc3s2)CC1	·	-19%	-21%	-12%	·	-14%
COC(=O)COc1ccc2c(-c3ccc(OC)cc3)cc(=O)oc2c1	24	-2%	0.41µM*	-7%	-10%	5%
